PubChem BioAssay (NCATS)
Records with an inconclusive call do not appear. The source made the active and inactive calls. The call rests on the fitted dose curve; in most records, active means well fitted cell-killing curve with a large enough effect; inconclusive means small, poorly fitted or top-dose-only effect, or effect the other way; inactive means no such curve, though single readings can be large or run the other way.

How the values were obtained:
[1] = Quantitative High-Throughput drug screen in 47 multiple myeloma cell lines against the NCATS MIPE library collection: KMS28PE_JCRB cell viability assay (AID 1918983); details: KMS28PE multiple myeloma viability, CellTiter-Glo ATP, 48 h; series mostly up to 45.8 µM; further: nearly all actives have a fitted effect of over 35% in size
Outline: (§1)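 Inhibition of viability over 48 h was scored by ATP content (CellTiter-Glo) in 500-cell wells. Zero and full viability were defined by media-only and DMSO-only wells.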

[2] = Quantitative High-Throughput drug screen in 47 multiple myeloma cell lines against the NCATS MIPE library collection: OPM1_PLB cell viability assay (AID 1918989); details: CellTiter-Glo, 48 h; series mostly up to 45.8 µM; further: nearly all actives have a fitted effect of over 40% in size
Outline: as §1

[3] = Quantitative High-Throughput drug screen in 47 multiple myeloma cell lines against the NCATS MIPE library collection: SKMM1_PLB cell viability assay (AID 1919863); details: SKMM1 myeloma viability, CellTiter-Glo ATP, 48 h; viability: hits give low values; further: nearly all actives have a fitted effect of over 35% in size
Outline: as §1

[4] = Quantitative High-Throughput drug screen in 47 multiple myeloma cell lines against the NCATS MIPE library collection: XG6_PLB cell viability assay (AID 1919865); details: XG6 myeloma viability, CellTiter-Glo ATP luminescence, 48 h; series mostly up to 45.8 µM; further: nearly all actives have a fitted effect of over 40% in size
Outline: as §1

[5] = Quantitative High-Throughput drug screen in 47 multiple myeloma cell lines against the NCATS MIPE library collection: VP6_DJ cell viability assay (AID 1919867); details: ATP luminescence, 48 h; series mostly up to 45.8 µM; further: nearly all actives have a fitted effect of over 40% in size
Outline: as §1

[6] = Quantitative High-Throughput drug screen in 47 multiple myeloma cell lines against the NCATS MIPE library collection: UTMC2_PLB cell viability assay (AID 1919868); details: CellTiter-Glo ATP luminescence, 48 h; viability (% of DMSO control): at 45.8 µM (top of the series); further: nearly all actives have a fitted effect of over 55% in size
Outline: as §1

[7] = Quantitative High-Throughput drug screen in 47 multiple myeloma cell lines against the NCATS MIPE library collection: PE2_PLB cell viability assay (AID 1919869); details: PE2_PLB myeloma cells viability, ATP luminescence, 48 h; series mostly up to 45.8 µM; further: nearly all actives have a fitted effect of over 35% in size
Outline: as §1

[8] = Quantitative High-Throughput drug screen in 47 multiple myeloma cell lines against the NCATS MIPE library collection: PCM6_Riken cell viability assay (AID 1919870); details: CellTiter-Glo ATP, 48 h; series mostly up to 45.8 µM; further: nearly all actives have a fitted effect of over 30% in size
Outline: as §1

[9] = Quantitative High-Throughput drug screen in 47 multiple myeloma cell lines against the NCATS MIPE library collection: RPMI8226_ATCC cell viability assay (AID 1919871); details: RPMI8226 myeloma viability, CellTiter-Glo ATP luminescence, 48 h; series mostly up to 45.8 µM; further: nearly all actives have a fitted effect of over 30% in size
Outline: as §1

[10] = Quantitative High-Throughput drug screen in 47 multiple myeloma cell lines against the NCATS MIPE library collection: OPM2_DSMZ cell viability assay (AID 1919872); details: OPM2 myeloma viability, CellTiter-Glo ATP luminescence, 48 h; series mostly up to 45.8 µM; further: nearly all actives have a fitted effect of over 30% in size
Outline: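 We plated 500 myeloma cells per well, pinned in MIPE 4.0 compounds, and incubated for 48 hours at 37C. ATP was then quantified with CellTiter-Glo, with DMSO and media-only wells defining 100% and 0%.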

[11] = Quantitative High-Throughput drug screen in 47 multiple myeloma cell lines against the NCATS MIPE library collection: KMS11_JCRBsus cell viability assay (AID 1919873); details: KMS11 myeloma viability, CellTiter-Glo ATP luminescence, 48 h; series mostly up to 45.8 µM; further: nearly all actives have a fitted effect of over 50% in size
Outline: as §1

[12] = Quantitative High-Throughput drug screen in 47 multiple myeloma cell lines against the NCATS MIPE library collection: KMS28BM_JCRB cell viability assay (AID 1919874); details: CellTiter-Glo ATP, 48 h; series mostly up to 45.8 µM; further: nearly all actives have a fitted effect of over 35% in size
Outline: as §1

[13] = Quantitative High-Throughput drug screen in 47 multiple myeloma cell lines against the NCATS MIPE library collection: L363_DSMZ cell viability assay (AID 1918984); details: L363 myeloma viability, CellTiter-Glo ATP luminescence, 48 h; series mostly up to 45.8 µM; further: nearly all actives have a fitted effect of over 40% in size
Outline: as §1

[14] = Quantitative High-Throughput drug screen in 47 multiple myeloma cell lines against the NCATS MIPE library collection: OCIMY7_PLB cell viability assay (AID 1918987); details: OCI-MY7 myeloma viability, CellTiter-Glo ATP, 48 h; viability (% of DMSO): at 45.8 µM (top of the series); further: nearly all actives have a fitted effect of over 65% in size
Outline: as §1

[15] = Quantitative High-Throughput drug screen in 47 multiple myeloma cell lines against the NCATS MIPE library collection: OCIMY5_PLB cell viability assay (AID 1918988); details: OCI-MY5 myeloma viability, ATP luminescence, 48 h; series mostly up to 45.8 µM; further: nearly all actives have a fitted effect of over 65% in size
Outline: as §1

[16] = Quantitative High-Throughput drug screen in 47 multiple myeloma cell lines against the NCATS MIPE library collection: U266_ATCC cell viability assay (AID 1919864); details: U266 myeloma viability, CellTiter-Glo ATP luminescence, 48 h; series mostly up to 45.8 µM; further: nearly all actives have a fitted effect of over 35% in size
Outline: as §1

[17] = Quantitative High-Throughput drug screen in 47 multiple myeloma cell lines against the NCATS MIPE library collection: XG1_PLB cell viability assay (AID 1919866); details: CellTiter-Glo ATP, 48 h; series mostly up to 45.8 µM; further: nearly all actives have a fitted effect of over 35% in size
Outline: as §1

[18] = Quantitative High-Throughput drug screen in 47 multiple myeloma cell lines against the NCATS MIPE library collection: KMS34_JCRB cell viability assay (AID 1918985); details: KMS34 myeloma viability, CellTiter-Glo ATP luminescence, 48 h; series mostly up to 45.8 µM; further: nearly all actives have a fitted effect of over 40% in size
Outline: as §1
Potency means the concentration at half of the fitted maximal effect.

C[C@H]1O[C@H](O[C@H]2[C@H](O)[C@@H](O)[C@@H](O[C@H]3[C@H](O)[C@@H](O)C(O)O[C@H]3CO)O[C@H]2CO)[C@H](O)[C@@H](O)[C@H]1N[C@H]1C=C(CO)[C@@H](O)[C@H](O)[C@@H]1O (stereo partly drawn)
inactive: Potency [1] | Potency [2] | viability [3] 131% | Potency [4] | Potency [5] | Potency [6] | Potency [7] | Potency [8] | Potency [9] | Potency [10] | Potency [11] | Potency [12]

CC(C=CC=C(C)C=CC1=C(C)CCCC1(C)C)=CC=CC=C(C)C=CC=C(C)C=CC1=C(C)CCCC1(C)C
inactive: Potency [2] | Potency [10]
active: Potency [13] 16.6 µM | Potency [14] 2.09 µM | Potency [15] 9.35 µM | Potency [16] 16.6 µM | Potency [4] 5.26 µM | Potency [17] 16.6 µM | Potency [5] 23.5 µM | Potency [8] 23.5 µM

COc1cc(OC)c(NC(=O)Nc2cc(C)on2)cc1Cl
inactive: Potency [13] | Potency [18] | Potency [2] | viability [3] 145% | Potency [4] | Potency [17] | Potency [7] | Potency [8] | Potency [12]

Cn1cc(C=CC(=O)c2cccc(F)c2)cc1C=CC(=O)NO
active: Potency [13] 11.8 µM | Potency [18] 16.6 µM | Potency [14] 11.8 µM | Potency [2] 23.5 µM | Potency [16] 14.8 µM | Potency [4] 2.35 µM | Potency [17] 5.9 µM | Potency [7] 20.9 µM | Potency [8] 18.7 µM | Potency [10] 23.5 µM | Potency [11] 14.8 µM
inactive: Potency [9]

CCN(CC)Cc1ccc2cc(COC(=O)Nc3ccc(C(=O)NO)cc3)ccc2c1
active: Potency [1] 662 nM | Potency [14] 0.372 µM | Potency [3] 0.935 µM | Potency [16] 0.662 µM | Potency [4] 1.66 µM | Potency [17] 0.833 µM | Potency [5] 0.132 µM | Potency [6] 0.148 µM | Potency [7] 0.935 µM | Potency [8] 0.833 µM | Potency [9] 1.05 µM | Potency [10] 0.833 µM | Potency [12] 418 nM

COc1cc(C(C)C)c(Oc2cnc(NC(CO)CO)nc2N)cc1I
inactive: Potency [1] | viability [3] 122% | Potency [17] | Potency [8] | Potency [10] | Potency [11] | Potency [12]
active: Potency [15] 1.48 µM | Potency [16] 1.48 µM | viability (% of DMSO control) [6] 201% | Potency [7] 7.43 µM | Potency [9] 3.32 µM

O=C(CN1C(=O)C2(CCCC2)NC[C@H]1c1cc(F)cc(F)c1)Nc1ccc2c(c1)C[C@@]1(C2)C(=O)Nc2ncccc21
inactive: Potency [13] | Potency [18] | Potency [2] | viability [3] 120% | Potency [4] | Potency [17] | Potency [5] | Potency [6] | Potency [9] | Potency [10] | Potency [11] | Potency [12]

Nc1nc2c(c(=O)[nH]1)N(C=O)[C@H](CNc1ccc(C(=O)N[C@@H](CCC(=O)O)C(=O)O)cc1)CN2
inactive: Potency [18] | Potency [15] | Potency [2] | Potency [4] | Potency [17] | Potency [5] | Potency [7] | Potency [8] | Potency [9] | Potency [10] | Potency [11] | Potency [12]

O=[N+]([O-])c1cn2c(n1)OC[C@@H](OCc1ccc(OC(F)(F)F)cc1)C2
active: Potency [16] 18.7 µM
inactive: Potency [2] | Potency [4] | Potency [17] | Potency [8] | Potency [9] | Potency [10] | Potency [11] | Potency [12]

CC[C@H]1OC(=O)[C@H](C)[C@@H](O[C@H]2C[C@@](C)(OC)[C@@H](O)[C@H](C)O2)[C@H](C)[C@@H](O[C@@H]2O[C@@H](C)C[C@H](N(C)C)[C@@H]2O)[C@](C)(O)C[C@@H](C)C(=O)[C@H](C)[C@@H](O)[C@]1(C)O
inactive: Potency [15] | Potency [2] | Potency [5] | Potency [8] | Potency [9] | Potency [10] | Potency [11] | Potency [12]

CC(C)n1cnc2c(NCCc3ccc(O)cc3)nc(-c3csc4ccccc34)nc21
active: Potency [18] 20.9 µM | Potency [14] 7.43 µM | Potency [2] 23.5 µM | Potency [3] 20.9 µM | Potency [16] 2.35 µM | Potency [4] 3.72 µM | Potency [5] 8.33 µM | Potency [6] 10.5 µM | Potency [8] 10.5 µM | Potency [11] 18.7 µM

CN(N=O)C(=O)N[C@H]1C(O)OC(CO)[C@@H](O)[C@H]1O (stereo partly drawn)
inactive: Potency [13] | Potency [14] | Potency [2] | Potency [4] | Potency [17] | Potency [7] | Potency [8] | Potency [9] | Potency [12]
